Data taken from PubChem BioAssay (NCI).
Compounds without any hit were thinned out: in the full panel of roughly 83,000, 20% have a hit.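 Activity criterion: percent growth below 10, measured after cells in 96-well plates were exposed to a single compound concentration for 48 hours.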 Calls of active or inactive are those of the source.

Tests used:
Experiment in all cases: NCI-60 one-dose screen, 48 h (100 = growth as untreated, 0 = no growth, -100 = all killed)
NCI-H23 lung = details: 10 µM unless noted
NCI-H226 lung = details: 10 µM unless noted
NCI-H322M lung = details: 10 µM unless noted
HOP-62 NSCLC = details: 10 µM unless noted
NCI-H460 lung = details: 10 µM unless noted
HOP-92 NSCLC = details: 10 µM
NCI-H522 lung = details: 10 µM unless noted
A549/ATCC NSCLC = details: 10 µM unless noted
786-0 renal = details: 10 µM unless noted
COLO 205 colon = details: 10 µM unless noted
DU-145 prostate = details: 10 µM unless noted
K-562 leukemia = details: 10 µM unless noted
MALME-3M melanoma = details: 10 µM unless noted
MDA-MB-231 breast = details: 10 µM unless noted
SF-268 CNS = details: 10 µM unless noted
SF-295 CNS = details: 10 µM unless noted
SF-539 CNS = details: 10 µM unless noted
UACC-257 melanoma = details: 10 µM unless noted
RXF 393 renal = details: 10 µM unless noted
M14 melanoma = details: 10 µM unless noted

Measured: growth

COc1c(N2CC3CCCNC3C2)c(F)cc2c(=O)c(C(=O)N/N=C/c3c[nH]c4ccccc34)cn(C3CC3)c12 (stereo unspecified)
inactive: NCI-H23 lung 102% | NCI-H226 lung 107% | NCI-H322M lung 105% | HOP-62 NSCLC 109% | NCI-H460 lung 107% | HOP-92 NSCLC 79.6% | NCI-H522 lung 107% | A549/ATCC NSCLC 102% | 786-0 renal 95.1% | COLO 205 colon 107% | DU-145 prostate 104% | MALME-3M melanoma 118% | MDA-MB-231 breast 95.3% | SF-268 CNS 91.9% | SF-295 CNS 110% | SF-539 CNS 88.2% | UACC-257 melanoma 121%
active: K-562 leukemia 3.26%

NS(=O)(=O)c1ccc(Nc2nc(Nc3ccccc3)nc3nnc(SCC(=O)NC4CCCCC4)n23)cc1
inactive: NCI-H23 lung 109% | NCI-H226 lung 100% | NCI-H322M lung 104% | HOP-62 NSCLC 103% | NCI-H460 lung 106% | HOP-92 NSCLC 105% | NCI-H522 lung 92.1% | A549/ATCC NSCLC 108% | 786-0 renal 103% | DU-145 prostate 106% | K-562 leukemia 94.1% | MALME-3M melanoma 101% | MDA-MB-231 breast 95% | RXF 393 renal 126% | SF-268 CNS 106% | SF-295 CNS 105% | SF-539 CNS 96.1% | UACC-257 melanoma 104%

Cn1ccnc1C(=O)/C=C/c1ccc(CNC(=O)c2ccc(Cl)cc2)cc1
active: NCI-H23 lung -7.45% | NCI-H226 lung 4.1% | NCI-H322M lung 6.29% | NCI-H460 lung -18.9% | NCI-H522 lung 7.07% | A549/ATCC NSCLC 8.09% | SF-539 CNS -26.7%
inactive: HOP-62 NSCLC 16.3% | HOP-92 NSCLC 10.3% | 786-0 renal 12.4% | COLO 205 colon 13.6% | DU-145 prostate 10.2% | K-562 leukemia 13.2% | MALME-3M melanoma 73.5% | MDA-MB-231 breast 13.3% | SF-268 CNS 10.1% | SF-295 CNS 13.8% | UACC-257 melanoma 67.9%

COc1ccc(/C=N/NC(=O)c2cn(C3CC3)c3c(OC)c(N4CC5CCCNC5C4)c(F)cc3c2=O)cc1 (stereo unspecified)
inactive: NCI-H23 lung 85.7% | NCI-H226 lung 99% | NCI-H322M lung 89.7% | HOP-62 NSCLC 101% | NCI-H460 lung 92% | HOP-92 NSCLC 74.5% | NCI-H522 lung 102% | A549/ATCC NSCLC 98.5% | 786-0 renal 84.2% | COLO 205 colon 95.1% | DU-145 prostate 93.6% | MALME-3M melanoma 90.4% | MDA-MB-231 breast 81.1% | SF-268 CNS 83.6% | SF-295 CNS 103% | SF-539 CNS 35.5% | UACC-257 melanoma 106%
active: K-562 leukemia 7.92%

COc1ccc(COc2ccc(/C=C3\C(=O)Nc4ccccc43)cc2OC)cc1
inactive: NCI-H23 lung 103% | NCI-H226 lung 103% | NCI-H322M lung 106% | HOP-62 NSCLC 100% | NCI-H460 lung 103% | HOP-92 NSCLC 101% | NCI-H522 lung 93.4% | A549/ATCC NSCLC 109% | 786-0 renal 105% | COLO 205 colon 123% | DU-145 prostate 109% | K-562 leukemia 101% | MALME-3M melanoma 99.7% | MDA-MB-231 breast 99.9% | SF-268 CNS 103% | SF-295 CNS 103% | SF-539 CNS 95.9% | UACC-257 melanoma 116%

C#Cc1nc(/C=C/C(=O)c2nccn2C)cs1
active: NCI-H23 lung -69.3% | NCI-H226 lung 4.67% | HOP-62 NSCLC -44.9% | NCI-H460 lung -47.2% | HOP-92 NSCLC -71% | NCI-H522 lung -60.1% | A549/ATCC NSCLC -3.96% | 786-0 renal -65.9% | COLO 205 colon -30.6% | DU-145 prostate -45.6% | K-562 leukemia -16.8% | MALME-3M melanoma -75.6% | MDA-MB-231 breast -64.7% | SF-268 CNS -54.2% | SF-295 CNS -87.8% | SF-539 CNS -82.7% | UACC-257 melanoma -19%
inactive: NCI-H322M lung 28.5%

Nc1nc(Nc2ccccc2SSc2ccccc2Nc2nc(N)nc(-c3cccc(Br)c3)n2)nc(-c2cccc(Br)c2)n1
active: A549/ATCC NSCLC 1.19%
inactive: NCI-H23 lung 31.6% | NCI-H226 lung 47.8% | NCI-H322M lung 94.8% | HOP-62 NSCLC 11.8% | NCI-H460 lung 31.8% | HOP-92 NSCLC 86% | 786-0 renal 79.3% | COLO 205 colon 116% | DU-145 prostate 62.1% | K-562 leukemia 58.8% | MALME-3M melanoma 99.9% | MDA-MB-231 breast 57.3% | RXF 393 renal 58% | SF-268 CNS 36.9% | SF-295 CNS 29.8% | SF-539 CNS 95.2% | UACC-257 melanoma 112% | M14 melanoma 90.4%

CC(=O)C1=C(C)NC(NNC(N)=S)=NC1c1ccccc1 (stereo unspecified)
inactive: NCI-H23 lung 92.8% | NCI-H226 lung 99.7% | NCI-H322M lung 101% | HOP-62 NSCLC 71.8% | NCI-H460 lung 104% | HOP-92 NSCLC 78.4% | A549/ATCC NSCLC 87.9% | 786-0 renal 83% | COLO 205 colon 106% | DU-145 prostate 90.9% | K-562 leukemia 113% | MALME-3M melanoma 110% | MDA-MB-231 breast 77% | RXF 393 renal 45.5% | SF-268 CNS 84.8% | SF-295 CNS 102% | SF-539 CNS 96.7% | UACC-257 melanoma 104% | M14 melanoma 92.9%
